TDP1 cell noCPT: qHTS for Inhibitors of human tyrosyl-DNA phosphodiesterase 1 (TDP1): qHTS in cells in absence of CPT; DT40 Tdp1-/- hTDP1 cells, no CPT, ATP luminescence, 48 h; Potency, µM (series often up to 46.2 µM), inactives show at the highest dose activity change, negative = growth inhibition, actives largely listed as inhibitors; 420,000 compounds, 15% hits; AID 686978, 2013; further: potency means the concentration at half of the fitted maximal effect; on the % scale 0 is the no-effect control and ±100 the full control effect; nearly all actives have a fitted effect of over 55% in size
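Seeded 400 DT40-hTDP1 cells/well (vehicle DMSO, no 20 nM CPT); pinned compounds; ≥48 hr at 37 °C; CellTiter-Glo luminescence as viability measure.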
TDP1 inh: blocks human tyrosyl-DNA phosphodiesterase 1 | AID 485290 | recombinant TDP1, AlphaScreen DNA substrate cleavage | 350,000 compounds, 0.28% hits | Potency, µM (doses to about 130 µM), for inactives: at the top dose activity change, negative = inhibition, actives largely listed as inhibitors | Q9NUW8; further: potency means the concentration at half of the fitted maximal effect; on the % scale 0 is the no-effect control and ±100 the full control effect; nearly all actives have a fitted effect of over 40% in size
Target sequence (Q9NUW8 whole entry, looked up): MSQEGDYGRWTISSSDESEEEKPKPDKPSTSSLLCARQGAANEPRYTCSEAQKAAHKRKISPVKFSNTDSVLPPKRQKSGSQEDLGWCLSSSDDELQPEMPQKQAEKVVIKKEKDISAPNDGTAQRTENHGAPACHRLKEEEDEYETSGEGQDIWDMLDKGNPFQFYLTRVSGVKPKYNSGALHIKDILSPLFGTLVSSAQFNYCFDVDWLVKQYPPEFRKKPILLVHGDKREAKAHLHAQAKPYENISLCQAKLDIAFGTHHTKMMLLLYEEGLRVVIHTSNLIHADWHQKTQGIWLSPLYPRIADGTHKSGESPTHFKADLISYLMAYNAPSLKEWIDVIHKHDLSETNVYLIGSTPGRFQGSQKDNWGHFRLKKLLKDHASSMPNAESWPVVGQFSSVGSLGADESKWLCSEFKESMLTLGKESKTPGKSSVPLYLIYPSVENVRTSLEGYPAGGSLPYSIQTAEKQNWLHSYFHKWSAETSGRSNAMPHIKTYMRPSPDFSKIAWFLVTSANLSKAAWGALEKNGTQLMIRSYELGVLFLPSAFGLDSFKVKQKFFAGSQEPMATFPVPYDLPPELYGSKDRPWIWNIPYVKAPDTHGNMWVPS
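Steps: enzyme plus compound, 15 min RT; add biotin/phosphotyrosine-FITC oligonucleotide (15 nM final), react 5 min; add donor/acceptor beads (10 ug/ml final), 10 min; read AlphaScreen. Tdp1 at 1 nM final.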
TDP1 cell CPT: growth inhibition of DT40 Tdp1-/-;hTDP1 cells with camptothecin (screen for TDP1 inhibitors) | AID 686979 | chicken DT40 Tdp1-/-;hTDP1 cells + 20 nM CPT, ATP luminescence, 48 h | Potency, µM (titrated, usually from 46.2 µM), for inactives: top-dose activity change, negative = growth inhibition, most hits filed as inhibitors | 420,000 compounds, 12% hits; further: potency means the concentration at half of the fitted maximal effect; on the % scale 0 is the no-effect control and ±100 the full control effect; nearly all actives have a fitted effect of over 55% in size
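Chicken DT40 Tdp1-/- cells stably complemented with human TDP1 were seeded at 400 cells/well in medium containing 20 nM camptothecin, exposed to pin-transferred compounds, and grown at 37 °C for at least 48 hr. Viability was read as ATP luminescence.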
HepG2 tox: kills HepG2 cells in TGF-b inhibitor counter-screen | HepG2 CAGA-GFP viability, ATP luminescence, 18 h | Potency, µM (titrated, usually from 46.1 µM), for the others: at the top dose activity change, negative = cytotoxicity, usual class: cytotoxic | 410,000 compounds, 0.76% hits; further: potency means the concentration at half of the fitted maximal effect
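CellTiter-Glo luminescence gave cytotoxicity after 18 hours at 37 degrees C. The cells were HepG2 CAGA-GFP in 1% FBS DMEM, stimulated with 500 pg/mL TGF-beta after compound addition. %Activity was normalised to no-cell wells (complete cell-killing) and DMSO (no toxicity), and curves were fitted and classified.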
IL-1B inflam inh: inflammasome signaling inhibition, IL-1 beta readout | 360,000 compounds, 4.7% hits | activity change, % at 57.5 µM | AID 743279 | THP-1 LPS/ATP IL-1B secretion, AlphaLISA, 16 h; active compounds read low; in the data active means activity change below about -50%; inconclusive means mostly about -30% to -49%; further: on the % scale 0 is the no-effect control and ±100 the full control effect
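THP-1 cells pretreated 1 hr with compounds (up to 57.5 uM final), then stimulated with LPS (250 ng/mL final) plus ATP (1.25 mM final); secreted IL-1B measured by AlphaLISA after 16 hr, decreased signal indicating inhibition.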
TGFb SMAD3 inh: blocks TGF-b signaling. Potency, µM (top dose mostly 46.1 µM), without a hit: at the top dose activity, negative = inhibition, actives largely listed as inhibitors. 410,000 compounds, 1.2% hits. HepG2 CAGA-GFP TGF-b/SMAD3 reporter, GFP fluorescence, 18 h; TGF-beta stimulated, 500 pg/mL final. AID 588855; further: potency means the concentration at half of the fitted maximal effect; on the % scale 0 is the no-effect control and ±100 the full control effect; nearly all actives have a fitted effect of over 65% in size
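Using HEPG2 CAGA-GFP reporter cells at 1000 cells/well, we pinned test compounds, stimulated with recombinant TGF-beta (500 pg/mL final) and measured total well GFP after 18 h.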
Numbers without * were called inactive; ? = inconclusive; . = no result shown; [ ] = dose if it differs, or a comment. In the library only some 18% were active in any assay of this set; here they are far more common. Unless noted, the call rests on the fitted dose curve; in most records, active means well fitted curve in the direction sought with a large enough effect; inconclusive means small, poorly fitted or top-dose-only effect, or another doubt; inactive means no such curve, though single readings can be large; an effect the other way counts as inactive or inconclusive.

SMILES	TDP1 cell noCPT	TDP1 inh	TDP1 cell CPT	HepG2 tox	IL-1B inflam inh	TGFb SMAD3 inh
O=C(NC1CC1)C1=C[C@H](c2ccccc2)C[C@H](OCc2ccc(CO)cc2)O1	?	5.1%	?	3.5%	-24.2	-1.7%
O=C(CCC(=O)N1CCOc2ccc(Cl)cc21)NCCCN1CCN(Cc2ccccc2)CC1	-20.6%	.	?	-29.3%	-12.3	-12.0%
Cc1cccc(-c2nc(C)c(CCNC(=O)c3cccs3)s2)c1	.	4.4%	.	-19.8%	.	-2.4%
Cc1ccc(COn2c(-c3ccc(Cl)cc3)nc3ccc([N+](=O)[O-])cc32)cc1	?	1.9%	?	-1.4%	-9.7	-1.7%
NC(=S)N/N=C\c1ccccc1OCc1ccccc1	?	7.1%	29.1µM*	-59.4%	-4.6	?
CCCCCCCCCCCCCCOc1ccc(C(=O)O)o1	.	39.8µM*	.	.	.	.
CCN(CC)c1sc(S(=O)(=O)c2ccccc2)nc1S(=O)(=O)c1ccc(C)cc1	14.6µM*	4.7%	?	8.0%	.	-2.7%
O=C(Nc1ccc(NC(=O)c2cccnc2Cl)cc1)c1cccc(Cl)c1	?	4.2%[0.0935 µM]	?	-19.5%	-18.8	-18.0%
COc1ccc(-n2cnnc2SCC(=O)c2cc(C)n(Cc3cccs3)c2C)cc1	-11.0%	-2.1%	-8.5%	-18.4%	-64.9*	-8.3%
CCOC(=O)/C=C/C(=O)Nc1ccccc1-c1ccccc1NC(=O)/C=C/C(=O)OCC	5.17µM*	-2.7%	4.61µM*	8.1%	-83.1*	0.0%
Cc1ccccc1-c1nc(CN(Cc2c(C)nn(C)c2C)C2CC2)c(C)o1	23.1µM*	-2.4%	?	-16.1%	-75.8*	-38.4%
O=S(=O)(CC(CN1CCCC1)N1CCCC1)c1ccc2ccccc2c1 (stereo not given)	4.61µM*	2.4%	3.26µM*	-24.0%	-107.1*	0.0%
O=C(Nc1ccccc1O)c1cc(S(=O)(=O)N2CCOCC2)ccc1Cl	?	5.7%	-2.2%	-0.7%	-9.0	-17.5%
COc1ccc(C)cc1S(=O)(=O)N1CCN(C/C=C/c2ccccc2)CC1	14.6µM*	2.5%	?	-31.3%	-1.5	?
OC(CN1CCN(c2ccc(C(F)(F)F)cn2)CC1)c1ccccc1 (stereo not given)	?	.	-11.6%	-23.5%	-22.4	-3.6%
COc1ccc(C(=O)Nc2ccc(C(=O)NCCc3ccc(OC)c(OC)c3)cc2)cc1	-5.5%	.	3.1%	-3.9%	-0.3	0.0%
CC(=O)c1cccc(NC(=O)CCC(=O)Oc2ccc(C)cc2)c1	13.4%	.	1.3%	-1.1%	31.9	-0.7%
Cc1onc(-c2ccccc2)c1C(=O)Nc1nnc(COc2ccc(Cl)cc2)s1	8.2µM*	-1.0%	5.8µM*	-16.9%	-13.4	?
COc1ccc(C2c3[nH]c4ccccc4c3CCN2Cc2ccoc2)c(F)c1 (stereo not given)	16.4µM*	7.3%	?	-28.6%	0.0	?
CCN1CCN(C(=O)c2ccc3c(c2)N(Cc2cccc(Cl)c2)C(=O)c2ccccc2S3(=O)=O)CC1	?	0.9%	?	-31.5%	.	?
O=C(CN(Cc1ccco1)Cc1ccco1)Nc1cc(S(=O)(=O)N2CCCCC2)ccc1Cl	11.6µM*	1.2%[56.1 µM]	13µM*	4.9%	-25.8	?
O=C1CNC(=S)N1CCc1ccc(Cl)cc1	16.4µM*	2.6%	26.0%	-4.2%	-18.0	10.2%
Cc1sc2ncnc(SCC(=O)N3CCCC(C(N)=O)C3)c2c1C (stereo not given)	7.1%	-7.0%	2.2%	1.0%	17.2	4.9%
